Source: PubChem BioAssay
The source made the active and inactive calls. Unless noted, the rule behind the calls is not given here.

How the values were obtained:
[1] = tested on: Wnt5a (protein binding on small-molecule microarray); experiment: small molecules binding Wnt5a protein – biophysical, small-molecule microarray, 635/667 nm fluorescence, primary screen (AID 1142); settings: 635 nm fluorescence, higher = more signal;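 note: fluorescence read at 667 nm with signal to noise per printed feature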
[2] = ATP-based viability of Huh7 replicon cells – cell-based, CellTiter-Glo luminescence, basal, 48 h, cytotoxicity control for HCV replication inhibitor project, primary screen (AID 1143); settings: higher = more signal, called active from +8 up or from −8 down;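 note: Huh7 hepatoma cells carrying a hepatitis C replication reporter with no stimulus; test concentration not given here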
[3] = Pseudomonas biofilm growth suppression – PAO1 strain, BacTiter-Glo luminescence, LB-PBS, primary screen (AID 1144); settings: P. aeruginosa PAO1 biofilm, 12 h, higher = more signal
[4] = basal CRE-LacZ reporter activity in PC12 – cell-based, unstimulated, primary screen (AID 1145); settings: no forskolin, luminescence, 4.5 h, higher = more signal, called active from +8 up or from −8 down
[5] = forskolin-driven CRE-LacZ activity in PC12 – cell-based, CRE-LacZ reporter, forskolin-stimulated, primary screen (AID 1146); settings: luminescence, 4.5 h, higher = more signal, called active from +8 up or from −8 down;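 note: PC12 cells with 6xCRE LacZ reporter stimulated by forskolin 10 µM; beta-galactosidase reporter signal reflecting CREB driven transcription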
[6] = biological target: Streptavidin (Streptomyces avidinii) (UniProt P22629); experiment: compounds binding control protein streptavidin – biophysical, small-molecule microarray, 635/667 nm fluorescence, artefact control for SMM compound annotation, primary screen (AID 1147); settings: higher = more signal;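 note: signal reflects streptavidin binding to arrayed compounds as a control protein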
Sequence of Streptavidin (Streptomyces avidinii) (P22629 whole entry, looked up): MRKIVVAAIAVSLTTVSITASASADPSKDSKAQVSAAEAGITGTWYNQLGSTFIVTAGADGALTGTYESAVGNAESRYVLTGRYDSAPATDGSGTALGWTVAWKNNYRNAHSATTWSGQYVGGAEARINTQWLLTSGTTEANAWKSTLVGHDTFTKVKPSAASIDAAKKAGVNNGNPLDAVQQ

[7] = probe aInhba binding on compound microarray – biochemical, small-molecule microarray, 635/667 nm fluorescence, primary screen (AID 1148); settings: higher = more signal;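 note: score merges 667nm spot fluorescence with signal-to-noise for antibody binding to printed compounds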
[8] = biological target: Torsin-1A (Homo sapiens) (UniProt O14656); experiment: TOR1A wild-type binding on microarray – cell lysate, small-molecule microarray, lysate, 635/667 nm, primary screen (AID 1149); settings: COS7 hTOR1A-WT lysate, 635 nm fluorescence, higher = more signal
Sequence of Torsin-1A (Homo sapiens) (O14656 whole entry, looked up): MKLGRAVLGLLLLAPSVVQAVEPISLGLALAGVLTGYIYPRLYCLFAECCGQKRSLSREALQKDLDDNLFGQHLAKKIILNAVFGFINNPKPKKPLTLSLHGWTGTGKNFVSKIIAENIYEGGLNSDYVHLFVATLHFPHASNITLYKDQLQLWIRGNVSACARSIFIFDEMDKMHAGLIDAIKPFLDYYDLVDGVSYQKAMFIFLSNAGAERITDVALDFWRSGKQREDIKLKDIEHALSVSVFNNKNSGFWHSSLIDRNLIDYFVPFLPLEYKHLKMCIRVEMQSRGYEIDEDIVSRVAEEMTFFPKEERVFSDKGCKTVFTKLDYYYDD

[9] = biological target: Torsin-1A (Homo sapiens) (UniProt O14656); experiment: torsin A mutant lysate binding on microarrays – cell lysate, small-molecule microarray, COS7 lysate, 635/667 nm fluorescence, primary screen (AID 1150); settings: COS7 hTOR1A mutant lysate, 635 nm fluorescence, higher = more signal;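 note: score pools 667 nm emission and signal to noise measuring lysate protein binding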
[10] = tested on: Sonic hedgehog protein (Shh); experiment: Sonic hedgehog microarray binding compounds – biochemical, small-molecule microarray, 635/667 nm fluorescence, primary screen (AID 1151); settings: 635 nm fluorescence, higher = more signal;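 note: Shh protein binding to compounds spotted on small-molecule microarray slides; score combines spot fluorescence intensity with signal-to-noise across triplicate slides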
[11] = optical density shifts of acrAB sulA E. coli – strain DRC41, OD650, 48 h, E. coli filamentation inducer project, primary screen (AID 1152); settings: higher = more signal, called active from +8 up or from −8 down;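 note: E. coli MC1000 strain DRC41 lacking acrAB efflux pump and sulA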
[12] = probe aLefty1 binding on compound microarray – biochemical, small-molecule microarray, 635/667 nm fluorescence, primary screen (AID 1153); settings: higher = more signal;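 note: score merges spot fluorescence with signal-to-noise ratio from the scanned slide images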
[13] = plasmodial surface anion channel blockers, osmotic lysis – cell-based, P. falciparum Indochina, OD700, 1 h, primary screen (AID 1154); settings: P. falciparum Indochina infected RBC osmotic lysis, higher = more signal, called active from +8 up or from −8 down
[14] = plasmodial surface anion channel blockers, osmotic lysis – cell-based, P. falciparum Indochina, OD700, 2 h, primary screen (AID 1155);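 note: lysis reports solute entry through the parasite surface anion channel PSAC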; settings: P. falciparum Indochina infected erythrocytes, higher = more signal, called active from +8 up or from −8 down
[15] = changes in parasitized red cell lysis, either direction – P. falciparum Indochina, OD700, 3 h, PSAC antagonist project, primary screen (AID 1156); settings: P. falciparum-infected erythrocytes, osmotic lysis, higher = more signal, called active from +8 up or from −8 down
[16] = plasmodial surface anion channel blockers, osmotic lysis – cell-based, P. falciparum Indochina, OD700, 18 h, primary screen (AID 1157); settings: P. falciparum Indochina infected erythrocytes, osmotic lysis OD700, 18 h; higher = more signal, called active from +8 up or from −8 down
[17] = S6 kinase pathway phospho-S6 level changes – cell-based, A549, cytoblot, luminescence, serum-stimulated, primary screen (AID 1158); settings: 5 h, higher = more signal;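 note: serum-stimulated A549 lung adenocarcinoma cells; signal is phosphorylated S6 detected by cytoblot immunostaining with HRP secondary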
[18] = biological target: NADPH oxidase 2 (Homo sapiens) (UniProt P04839); experiment: compounds shifting NOX2 Amplex Red fluorescence – cell-based, HEK293-NOX2, PMA-stimulated, NOX inhibitor project, primary screen (AID 1159); settings: 45 min, higher = more signal, called active from +8 up or from −8 down; note: test concentration not given here
Sequence of NADPH oxidase 2 (Homo sapiens) (P04839 whole entry, looked up): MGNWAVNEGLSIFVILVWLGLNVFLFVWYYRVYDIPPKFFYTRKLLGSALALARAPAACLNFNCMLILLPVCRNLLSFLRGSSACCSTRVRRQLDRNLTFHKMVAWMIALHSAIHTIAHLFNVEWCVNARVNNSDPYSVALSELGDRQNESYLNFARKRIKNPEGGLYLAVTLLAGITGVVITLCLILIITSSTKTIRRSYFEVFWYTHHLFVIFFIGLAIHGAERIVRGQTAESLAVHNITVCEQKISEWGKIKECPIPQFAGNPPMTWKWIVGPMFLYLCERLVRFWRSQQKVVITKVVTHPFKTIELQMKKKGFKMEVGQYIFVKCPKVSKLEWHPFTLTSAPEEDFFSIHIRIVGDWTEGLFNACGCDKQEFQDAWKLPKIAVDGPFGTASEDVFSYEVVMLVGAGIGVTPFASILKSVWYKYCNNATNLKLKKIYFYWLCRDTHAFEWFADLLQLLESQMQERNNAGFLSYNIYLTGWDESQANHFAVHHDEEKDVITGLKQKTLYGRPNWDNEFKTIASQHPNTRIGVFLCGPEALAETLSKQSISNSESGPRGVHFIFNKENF

[19] = biological target: NADPH oxidase 4 (Homo sapiens) (UniProt Q9NPH5); experiment: compounds shifting NOX4 Amplex Red fluorescence – cell-based, HEK293-NOX4, tetracycline-induced, NOX inhibitor project, primary screen (AID 1160); settings: HEK293-NOX4, Amplex Red H2O2 fluorescence, 45 min; higher = more signal, called active from +8 up or from −8 down
Sequence of NADPH oxidase 4 (Homo sapiens) (Q9NPH5 whole entry, looked up): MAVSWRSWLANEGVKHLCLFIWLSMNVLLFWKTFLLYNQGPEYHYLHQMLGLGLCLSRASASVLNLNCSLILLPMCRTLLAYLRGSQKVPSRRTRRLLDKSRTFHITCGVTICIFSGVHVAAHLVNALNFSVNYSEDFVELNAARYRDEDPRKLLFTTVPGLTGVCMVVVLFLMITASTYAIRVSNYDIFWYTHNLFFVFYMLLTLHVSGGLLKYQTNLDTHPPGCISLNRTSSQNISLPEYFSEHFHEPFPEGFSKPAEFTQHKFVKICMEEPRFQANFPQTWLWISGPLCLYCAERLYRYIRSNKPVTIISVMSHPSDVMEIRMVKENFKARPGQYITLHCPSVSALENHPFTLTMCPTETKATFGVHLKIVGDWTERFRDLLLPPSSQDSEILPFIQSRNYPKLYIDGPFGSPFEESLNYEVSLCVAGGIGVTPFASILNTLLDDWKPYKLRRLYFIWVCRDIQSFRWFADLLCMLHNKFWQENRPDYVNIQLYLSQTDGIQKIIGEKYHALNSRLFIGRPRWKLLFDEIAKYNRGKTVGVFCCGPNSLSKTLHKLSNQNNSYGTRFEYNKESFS

[20] = biological target: NADPH oxidase 5 (Homo sapiens) (UniProt Q96PH1); experiment: compounds shifting NOX5 Amplex Red fluorescence – cell-based, HEK293-NOX5, NOX inhibitor project, primary screen (AID 1161); settings: HEK293-NOX5, ionomycin, 45 min, higher = more signal
Sequence of NADPH oxidase 5 (Homo sapiens) (Q96PH1 whole entry, looked up): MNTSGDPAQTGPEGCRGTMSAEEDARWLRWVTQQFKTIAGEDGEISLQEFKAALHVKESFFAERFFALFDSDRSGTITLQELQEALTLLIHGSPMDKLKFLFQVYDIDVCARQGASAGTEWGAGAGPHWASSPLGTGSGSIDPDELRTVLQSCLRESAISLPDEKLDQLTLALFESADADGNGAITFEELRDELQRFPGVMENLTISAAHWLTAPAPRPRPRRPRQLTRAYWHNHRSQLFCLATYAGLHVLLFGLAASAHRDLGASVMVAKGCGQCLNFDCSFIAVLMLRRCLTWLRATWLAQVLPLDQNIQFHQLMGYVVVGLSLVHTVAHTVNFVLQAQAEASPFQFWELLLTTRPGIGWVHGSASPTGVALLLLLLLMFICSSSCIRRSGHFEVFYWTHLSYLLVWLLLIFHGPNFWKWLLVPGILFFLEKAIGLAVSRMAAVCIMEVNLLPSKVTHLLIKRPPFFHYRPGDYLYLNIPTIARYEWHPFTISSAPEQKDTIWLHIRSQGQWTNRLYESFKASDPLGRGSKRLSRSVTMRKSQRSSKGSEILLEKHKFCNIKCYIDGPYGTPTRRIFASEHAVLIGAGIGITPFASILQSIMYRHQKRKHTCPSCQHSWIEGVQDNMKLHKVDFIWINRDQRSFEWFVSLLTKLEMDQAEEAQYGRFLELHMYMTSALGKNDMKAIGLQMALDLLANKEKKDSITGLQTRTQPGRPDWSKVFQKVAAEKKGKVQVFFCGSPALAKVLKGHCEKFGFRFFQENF

In the case of `COC(=O)c1c(CC[C@@H](CO)NC(=O)N[C@H](Cc2ccccc2)Cn2cc(-c3ccccn3)nn2)oc(C(C)=O)c1C(=O)OC`, the composite z-score [1] is reported as -0.293, the z-score [2] is reported as -0.105 (inactive) and the z-score [3] is reported as 0.542 (inactive). The z-score [4] was 0.367 (inactive), the z-score [5] was 0.453 (inactive) and the composite z-score [6] was 0.946. It also gave a composite z-score [7] of -0.105, a composite z-score [8] of 0.813 and a composite z-score [9] of 0.0502. For the same molecule, the composite z-score [10] was 0.248, the z-score [11] was -0.72 (inactive) and the composite z-score [12] was -0.194. For the same molecule, the z-score [13] was 27.1 (active), the z-score [14] was 12.7 (active) and the z-score [15] was 0.729 (inactive). The z-score [16] was 1.41 (inactive), the z-score [17] was 0.032 and the z-score [18] was -1.52 (inactive). For the same molecule, the z-score [19] was 0.594 (inactive) and the z-score [20] was 1.24.
For `CC(C)=CCCC(C)=CC(O)C1C=CC2C(=O)N(c3ccccc3)C(=O)C2N1Nc1ccc(C(C)C)cc1` (stereo not given), the composite z-score [1] was 0.15, the z-score [2] was -0.11 (inactive) and the z-score [3] was -0.603 (inactive). The z-score [4] was 0.44 (inactive), the z-score [5] was 0.204 (inactive) and the composite z-score [6] was 1.33. For the same molecule, the composite z-score [7] was -0.0087, the composite z-score [8] was -0.728 and the composite z-score [9] was -0.151. The composite z-score [10] was -0.309, the z-score [11] was -0.843 (inactive) and the composite z-score [12] was 0.201. For the same molecule, the z-score [13] was 0.934 (inactive), the z-score [14] was 0.219 (inactive) and the z-score [15] was 0.391 (inactive). For the same molecule, the z-score [16] was 0.729 (inactive), the z-score [17] was -0.765 and the z-score [18] was -1.11 (inactive). The z-score [19] was -1.15 (inactive) and the z-score [20] was -1.34.
In the case of `CCCCN1CC=CC23O[C@@H]4/C=C\CCCOC(=O)C4[C@H]2C(=O)N(CCCCCO)[C@@H]3C1=O` (stereo not given in full), the composite z-score [1] is reported as 0.0311, the z-score [2] is reported as -0.103 (inactive) and the z-score [3] is reported as 0.0433 (inactive). For the same molecule, the z-score [4] was 0.333 (inactive), the z-score [5] was -0.391 (inactive) and the composite z-score [6] was -1.43. The composite z-score [7] was -0.211, the composite z-score [8] was -0.0808 and the composite z-score [9] was 0.777. For the same molecule, the composite z-score [10] was -0.695, the z-score [11] was -0.852 (inactive) and the composite z-score [12] was -0.328. For the same molecule, the z-score [13] was 0.896 (inactive), the z-score [14] was 0.481 (inactive) and the z-score [15] was -0.765 (inactive). The z-score [16] was 0.0625 (inactive), the z-score [17] was -0.782 and the z-score [18] was 1.07 (inactive). For the same molecule, the z-score [19] was -0.18 (inactive) and the z-score [20] was 1.74.
For `CC(C)(C)OC(=O)CC[C@@]1(C(=O)N2CCCCC2)N=C(c2ccc(OCCCO)cc2)O[C@@H]1c1ccccc1`, the composite z-score [1] was 0.94, the z-score [2] was -2.99 (inactive) and the z-score [3] was -0.34 (inactive). For the same molecule, the z-score [4] was 1.66 (inactive), the z-score [5] was 0.127 (inactive) and the composite z-score [6] was 1.82. It also gave a composite z-score [7] of 0.283, a composite z-score [8] of 0.766 and a composite z-score [9] of 0.912. For the same molecule, the composite z-score [10] was -0.45, the z-score [11] was -0.56 (inactive) and the composite z-score [12] was 0.349. For the same molecule, the z-score [13] was 26.6 (active), the z-score [14] was 19.2 (active) and the z-score [15] was 1.79 (inactive). For the same molecule, the z-score [16] was 2.14 (inactive), the z-score [17] was -0.354 and the z-score [18] was -2.08 (inactive). The z-score [19] was 1.7 (inactive) and the z-score [20] was 0.0911.
In the case of `O=C1O[C@H](c2ccccc2)[C@H](c2ccccc2)N2[C@H]1[C@@H](C(=O)N1CCN(c3ncccn3)CC1)[C@]1(C(=O)Nc3ccc(C#CC4=CCCCC4)cc31)[C@H]2c1ccccc1OCCO`, the composite z-score [1] is reported as 0.406, the z-score [2] is reported as -3.34 (inactive) and the z-score [3] is reported as -0.869 (inactive). For the same molecule, the z-score [4] was -0.581 (inactive), the z-score [5] was -0.111 (inactive) and the composite z-score [6] was 0.895. For the same molecule, the composite z-score [7] was 0.772, the composite z-score [8] was 0.0637 and the composite z-score [9] was 0.0096. The composite z-score [10] was 1.79, the z-score [11] was -0.544 (inactive) and the composite z-score [12] was 1.52. For the same molecule, the z-score [13] was 1.45 (inactive), the z-score [14] was 0.746 (inactive) and the z-score [15] was 0.774 (inactive). The z-score [16] was 1.03 (inactive), the z-score [17] was -0.187 and the z-score [18] was 1.46 (inactive). For the same molecule, the z-score [19] was 0.867 (inactive) and the z-score [20] was 1.01.
With `O=C(CS)NCCCCCNC(=O)[C@@H]1C[C@@H]2C(=O)NCC(=O)N2[C@@H]1c1ccc(O)cc1` the composite z-score [1] was -0.0716, the z-score [2] was -0.454 (inactive) and the z-score [3] was -0.171 (inactive). The z-score [4] was 0.281 (inactive), the z-score [5] was 0.208 (inactive) and the composite z-score [6] was -0.618. The composite z-score [7] was 0.0275, the composite z-score [8] was 0.507 and the composite z-score [9] was 0.0395. For the same molecule, the composite z-score [10] was 1.44, the z-score [11] was 1.6 (inactive) and the composite z-score [12] was -0.101. The z-score [13] was 0.802 (inactive), the z-score [14] was 0.0605 (inactive) and the z-score [15] was -0.194 (inactive). The z-score [16] was 0.179 (inactive), the z-score [17] was -0.259 and the z-score [18] was 1.18 (inactive). For the same molecule, the z-score [19] was -0.584 (inactive) and the z-score [20] was 1.67.
With `COCCCNC(=O)[C@@]1(Cc2ccccc2)N=C(c2ccc(OCCCO)cc2)O[C@H]1c1ccccc1CN=[N+]=[N-]` the composite z-score [1] was 0.419, the z-score [2] was -3.17 (inactive) and the z-score [3] was 1.55 (inactive). For the same molecule, the z-score [4] was 0.447 (inactive), the z-score [5] was -0.929 (inactive) and the composite z-score [6] was 0.716. The composite z-score [7] was 0.389, the composite z-score [8] was 0.544 and the composite z-score [9] was 0.37. For the same molecule, the composite z-score [10] was -0.0164, the z-score [11] was 0.576 (inactive) and the composite z-score [12] was 0.272. The z-score [13] was 14.3 (active), the z-score [14] was 1.83 (inactive) and the z-score [15] was 1.75 (inactive). For the same molecule, the z-score [16] was 0.94 (inactive), the z-score [17] was -0.443 and the z-score [18] was -4.56 (inactive). For the same molecule, the z-score [19] was -0.271 (inactive) and the z-score [20] was -0.67.
In the case of `COC(=O)[C@@]1(Cc2ccc(OC)cc2)[C@H]2c3cc(C(=O)N4CCCC4)n(CCc4ccc(O)c(O)c4)c3C[C@H]2CN1C(=O)c1ccccc1`, the composite z-score [1] is reported as -0.0111, the z-score [2] is reported as -1.27 (inactive) and the z-score [3] is reported as -0.128 (inactive). The z-score [4] was 1.54 (inactive), the z-score [5] was 0.706 (inactive) and the composite z-score [6] was 0.27. For the same molecule, the composite z-score [7] was 0.147, the composite z-score [8] was -0.252 and the composite z-score [9] was 0.641. For the same molecule, the composite z-score [10] was -0.349, the z-score [11] was -1.84 (inactive) and the composite z-score [12] was 0.378. The z-score [13] was 5.39 (inactive), the z-score [14] was 0.451 (inactive) and the z-score [15] was 2.1 (inactive). For the same molecule, the z-score [16] was 0.912 (inactive), the z-score [17] was 0.198 and the z-score [18] was -3.75 (inactive). For the same molecule, the z-score [19] was -8.38 (active) and the z-score [20] was -7.92.
